The values that follow come from PubChem BioAssay (NCI).

Compounds without any hit were thinned out: in the full panel of roughly 83,000, 20% have a hit.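 Each cell line was grown in a 96-well plate and treated with one concentration of compound for 48 hours. Values below 10 were considered active.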 Unmarked numbers belong to inactive results. Calls of active or inactive are those of the source.

Among the test systems are NCI-H23 lung; NCI-H226 lung; NCI-H322M lung; HOP-62 NSCLC; NCI-H460 lung; HOP-92 NSCLC; NCI-H522 lung; A549/ATCC NSCLC; 786-0 renal; COLO 205 colon.
Assay in all cases: NCI-60 one-dose screen, 48 h (100 = growth as untreated, 0 = no growth, -100 = all killed)
Conditions in all cases: 10 µM unless noted

Take `O=C(CCCSc1nc(-c2ccccc2)cc(-c2ccccc2)n1)NO`: the growth in the assay on NCI-H23 lung was -2.58% (active); with NCI-H226 lung, -6.97% (active); with NCI-H322M lung, 12.6%; with HOP-62 NSCLC it was -8.18% (active); in the assay with NCI-H460 lung, 6.46% (active); with HOP-92 NSCLC, -3.2% (active). In addition, the growth with NCI-H522 lung is -9.12% (active); in the assay with A549/ATCC NSCLC it was -1.91% (active); in the assay on 786-0 renal, 7.15% (active); in the assay with COLO 205 colon, -14% (active).
For `COc1cc2c(cc1OCCCN1CCN(CCCOc3cc4c(cc3OC)C(=O)N3C[C@H](F)C[C@H]3C=N4)CC1)N=C[C@@H]1C[C@@H](F)CN1C2=O`, the growth in the assay with NCI-H23 lung is 10.5%; with NCI-H226 lung, 17.2%; in the assay with NCI-H322M lung it was -23.6% (active); in the assay on HOP-62 NSCLC it was 27.6%; in the assay with NCI-H460 lung, 1.24% (active); in the assay with HOP-92 NSCLC, -6.06% (active). The growth with NCI-H522 lung is -48.8% (active); with A549/ATCC NSCLC it was 6.52% (active); in the assay on 786-0 renal it was 12.4%; in the assay with COLO 205 colon it was -47.1% (active).
Regarding `Ic1ccc2[nH]cc(SSc3c[nH]c4ccc(I)cc34)c2c1`, the growth was 17.9% with NCI-H23 lung; 24.9% with NCI-H226 lung; 57.8% in the assay with NCI-H322M lung; 30.4% in the assay with HOP-62 NSCLC; -11.5% (active) in the assay on NCI-H460 lung; -6.72% (active) with HOP-92 NSCLC. The growth with NCI-H522 lung was -48% (active); in the assay with A549/ATCC NSCLC, 21.8%; in the assay on 786-0 renal, 41.6%; in the assay on COLO 205 colon, -37.1% (active).
On to `CC(C)OC(=O)Nc1cc(F)c(F)cc1F`, for which the growth is 99% in the assay with NCI-H23 lung; 98% in the assay on NCI-H226 lung; 96.3% in the assay on NCI-H322M lung; 99.8% in the assay with HOP-62 NSCLC; 104% in the assay with NCI-H460 lung; 102% in the assay with HOP-92 NSCLC. In addition, the growth in the assay on NCI-H522 lung was 97.8%; in the assay on A549/ATCC NSCLC it was 97.8%; in the assay on 786-0 renal it was 107%; with COLO 205 colon, 113%.
For the compound `Cc1ccc(S(=O)(=O)Oc2ccc([N+](=O)[O-])cc2[N+](=O)[O-])cc1`, the growth was 97% in the assay on NCI-H23 lung; 68.9% with NCI-H226 lung; 122% in the assay on NCI-H322M lung; 115% in the assay on HOP-62 NSCLC; 110% in the assay with NCI-H460 lung; 65.3% with HOP-92 NSCLC. For the same compound, the growth in the assay with NCI-H522 lung was 18.3%; in the assay on A549/ATCC NSCLC, 104%; in the assay on 786-0 renal, 47.7%; in the assay with COLO 205 colon it was 85.8%.
As to `CC1(C)OC2[C@@H](CNC(=O)NC(=O)NC(=O)CI)O[C@@H](n3cnc4c(NC(=O)Nc5ccccc5)ncnc43)[C@H]2O1` (stereo not given in full), the growth was 57.7% with NCI-H23 lung; 97.1% with NCI-H226 lung; 103% in the assay with NCI-H322M lung; 78% with HOP-62 NSCLC; 93.1% with NCI-H460 lung; -63.2% (active) in the assay with HOP-92 NSCLC. Moreover, the growth in the assay on NCI-H522 lung was -76% (active); in the assay on A549/ATCC NSCLC, 94.9%; with 786-0 renal, -77.9% (active); with COLO 205 colon, 51.7%.
`Nc1nc(SCc2cccc([N+](=O)[O-])c2)c2[nH]cnc2n1`: the growth was 102% in the assay on NCI-H23 lung; 90% with NCI-H226 lung; 91.2% with NCI-H322M lung; 94.6% with HOP-62 NSCLC; 108% in the assay with NCI-H460 lung; 100% in the assay on HOP-92 NSCLC. Further, the growth in the assay with NCI-H522 lung is 81.1%; in the assay with A549/ATCC NSCLC, 97.2%; with 786-0 renal, 98.1%; in the assay with COLO 205 colon, 114%.
With `O=C(Nc1ccc(Oc2ccc(F)cc2)c(Cl)c1)c1cnccn1`, the growth in the assay with NCI-H23 lung was 65.6%; in the assay with NCI-H226 lung, 74.4%; with NCI-H322M lung it was 82.2%; with HOP-62 NSCLC, 56.2%; with NCI-H460 lung, 28%; in the assay with HOP-92 NSCLC, 58.2%. For the same compound, the growth with NCI-H522 lung was 54.2%; in the assay with A549/ATCC NSCLC it was 43.7%; with 786-0 renal, 81%; with COLO 205 colon it was 69.3%.
Regarding `CCCCCn1c(C)cc(/C=C\c2ccc3cc(C)ccc3[n+]2C)c1C`, the growth in the assay on NCI-H23 lung was 3.14% (active); with NCI-H226 lung, -58.4% (active); in the assay with NCI-H322M lung, 30.3%; in the assay with HOP-62 NSCLC, -58.9% (active); in the assay with NCI-H460 lung, -75.1% (active); with HOP-92 NSCLC it was -64% (active). Further, the growth in the assay with NCI-H522 lung is -36.7% (active); with A549/ATCC NSCLC, -84.5% (active); with 786-0 renal, -76.7% (active); in the assay with COLO 205 colon, -92.5% (active).
For the compound `COc1cc(-c2cc(-c3ccc(Nc4ncnc5cc(Cl)ccc45)cc3)nc(N3CCCCC3)n2)cc(OC)c1OC`, the growth in the assay with NCI-H23 lung was 102%; in the assay with NCI-H226 lung it was 99.3%; in the assay with NCI-H322M lung, 95.5%; in the assay on HOP-62 NSCLC it was 84.7%; in the assay with NCI-H460 lung, 94.7%; in the assay on HOP-92 NSCLC, 92%. Besides, the growth in the assay on NCI-H522 lung is 75.3%; with A549/ATCC NSCLC, 84.7%; in the assay on 786-0 renal, 98.9%; with COLO 205 colon it was 110%.
For `Cc1ccc(S(=O)(=O)Nc2ccccc2)cc1N`, the growth in the assay on NCI-H23 lung is 90.8%; with NCI-H226 lung, 95.6%; with NCI-H322M lung, 97%; in the assay on HOP-62 NSCLC, 86.2%; in the assay with NCI-H460 lung it was 99.5%; in the assay with HOP-92 NSCLC, 75.2%. Besides, the growth is 23.5% in the assay on NCI-H522 lung, 81.3% with A549/ATCC NSCLC, 99.8% in the assay on 786-0 renal and 119% in the assay with COLO 205 colon.
On to `COC(=O)[C@]12CCC(C)(C)C[C@H]1C1=CC[C@@H]3[C@@]4(C)C/C(=C/c5cccnc5)C(=O)C(C)(C)[C@@H]4CC[C@@]3(C)[C@]1(C)CC2`, for which the growth is -40.6% [100 µM] (active) in the assay with NCI-H23 lung; -51.7% [100 µM] (active) with NCI-H226 lung; -13.4% [100 µM] (active) in the assay on NCI-H322M lung; -19.3% [100 µM] (active) with HOP-62 NSCLC; -39.3% [100 µM] (active) in the assay with NCI-H460 lung; -61.5% [100 µM] (active) with HOP-92 NSCLC. The growth with NCI-H522 lung is -72.9% [100 µM] (active); with A549/ATCC NSCLC, 0.0781% [100 µM] (active); with 786-0 renal, -29.1% [100 µM] (active); with COLO 205 colon it was -46.2% [100 µM] (active).
